Values joined by “and” are separate entries in the source; they are usually repeats but may differ in a detail not shown here. Equal values may be shown once. Active and inactive are the calls of the source.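 Rule for the calls, unless noted: active = compounds whose cell count with miR-34 switched on is under 0.7 times the count with it off; inactive = the rest.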

These results are taken from PubChem BioAssay.

Test [1] in a line: viability loss with induced miR-34 in A549 – imaging, A549 dox-inducible miR-34, nuclei and caspase counts, primary screen (AID 1347080). Particulars: A549 miR-34 inducible, Hoechst nuclei count, 48 h.
Test [2] can be described thus: MELAS cybrid and Rieske KO viability enhancers – cell-based, MELAS cybrids, Rieske KO mouse fibroblasts, CellTiter-Glo, primary screen (AID 1508586;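 active = mean z-score across replicates of 1.96 or higher in either the MELAS or the Rieske mutant cell line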;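 note: z relative to plate mean and SD of compound and empty wells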). Particulars: low glucose. Background: ATP-based viability assays read luminescence as a measure of living cells.
[3] abbreviates: stronger effect = lower value, cell number ratio, induced over uninduced.
Where [4] appears, read: measured here: relative caspase fold change +Dox/-Dox.
Where [5] appears, read: measured here: total cells with miR-34 induction, stronger effect = lower value.
[6] abbreviates: measured here: total cells without miR-34 induction.
[7] abbreviates: MELAS cybrid survival, CellTiter-Glo 48 h, stronger effect = higher value.
Setting [8] is: Rieske KO mouse fibroblast survival, CellTiter-Glo 72 h.
Note: test concentration not given here.

As to `COc1cc(C2Oc3ccc(C4Oc5cc(O)cc(O)c5C(=O)C4O)cc3OC2CO)ccc1O` (stereo not given), the fold change in test [1] (setting [3]) was 0.913 (inactive); in test [1] (setting [4]) it was 0.744. Moreover, the cell count in test [1] (setting [5]) was 8070; in test [1] (setting [6]), 8840. The z-score is -0.245 (inactive) in test [2] (setting [7]) and -0.07 in test [2] (setting [8]).
For the compound `O=C(C=Cc1ccc(O)c(O)c1)c1ccc(O)cc1O`, the figures for the fold change in test [1] (setting [3]) and in test [1] (setting [4]) were 0.953 (inactive) and 0.45, respectively. Moreover, the cell count is 8780 in test [1] (setting [5]) and 9210 in test [1] (setting [6]). In addition, the values for the z-score in test [2] (setting [7]) and in test [2] (setting [8]) were -0.304 (inactive) and -0.063, respectively.
Regarding `Oc1ccc(C2COc3cc(O)ccc3C2)cc1` (stereo not given), the fold change in test [1] (setting [3]) was 1.04 (inactive) and 0.979 (inactive); in test [1] (setting [4]), 1.09 and 0.678. In addition, the cell count in test [1] (setting [5]) is 6090 and 7580; in test [1] (setting [6]), 5860 and 7740. Also, the values for the z-score in test [2] (setting [7]) and in test [2] (setting [8]) were -0.326 (inactive) and -0.182, respectively.
In the case of `NC1=N[C@@]2(c3cc(NC(=O)c4ccc(F)cn4)ccc3F)COC[C@@H]2CS1`, the fold change in test [1] (setting [3]) was 0.902 (inactive); in test [1] (setting [4]), 1.51. The cell count in test [1] (setting [5]) is 8500; in test [1] (setting [6]), 9420. The z-score in test [2] (setting [7]) was -0.211 (inactive); in test [2] (setting [8]), 0.113.
With `COc1ccc(C2CC(=O)c3c(O)cc(O)cc3O2)cc1O` (stereo not given), the results for the fold change in test [1] (setting [3]) and in test [1] (setting [4]) were 0.926 (inactive) and 0.807, respectively. For the same compound, the values for the cell count in test [1] (setting [5]) and in test [1] (setting [6]) were 9010 and 9730, respectively. Moreover, the z-score is -0.233 (inactive) in test [2] (setting [7]) and 0.0902 in test [2] (setting [8]).
As to `COCC(NC(=O)c1cnc(C)s1)C(=O)NC(COC)C(=O)NC(Cc1ccccc1)C(=O)C1(C)CO1` (stereo not given), the fold change in test [1] (setting [3]) was 0.898 (inactive); in test [1] (setting [4]) it was 1.09. In addition, the cell count in test [1] (setting [5]) turned out to be 714; in test [1] (setting [6]), 796. For the same compound, the figures for the z-score in test [2] (setting [7]) and in test [2] (setting [8]) were 0.992 (inactive) and -0.399, respectively.
`COc1ccc(CNCc2cccc3ccccc23)cc1`: the fold change in test [1] (setting [3]) was 0.918 (inactive); in test [1] (setting [4]) it was 0.638. Besides, the cell count in test [1] (setting [5]) is 8220; in test [1] (setting [6]) it was 8960. The z-score in test [2] (setting [7]) was -0.404 (inactive); in test [2] (setting [8]) it was -0.0397.
As to `CC(CS)C(=O)N1CCCC1C(=O)O` (stereo not given), the values for the fold change in test [1] (setting [3]) and in test [1] (setting [4]) were 1.01 (inactive) and 0.525, respectively. In addition, the results for the cell count in test [1] (setting [5]) and in test [1] (setting [6]) were 8320 and 8250, respectively. For the same compound, the z-score in test [2] (setting [7]) is -0.2 (inactive); in test [2] (setting [8]), -0.263.
`CC1(C)S[C@H]2C(NC(=O)C(N)c3ccccc3)C(=O)N2C1C(=O)O` (stereo not given in full): the fold change was 0.913 (inactive) in test [1] (setting [3]) and 0.727 in test [1] (setting [4]). Moreover, the cell count in test [1] (setting [5]) was found to be 8130; in test [1] (setting [6]), 8910. Besides, the z-score is -0.295 (inactive) in test [2] (setting [7]) and -0.19 in test [2] (setting [8]).
With `NC(=O)c1noc(C(CCCC2CCCCC2)CC(=O)NO)n1` (stereo not given), the fold change in test [1] (setting [3]) is 0.791 (inactive); in test [1] (setting [4]), 1.15. The cell count was 6790 in test [1] (setting [5]) and 8580 in test [1] (setting [6]). The z-score was -0.42 (inactive) in test [2] (setting [7]) and -1.85 in test [2] (setting [8]).
For the compound `N#CC1C[C@@H]2C[C@H]2N1C(=O)C(N)C12CC3CC(CC(O)(C3)C1)C2` (stereo not given in full), the fold change in test [1] (setting [3]) was 0.986 (inactive); in test [1] (setting [4]), 0.858. Further, the cell count in test [1] (setting [5]) is 7460; in test [1] (setting [6]), 7570. The z-score in test [2] (setting [7]) was -0.404 (inactive); in test [2] (setting [8]), 0.586.
As to `OCC1OC(c2ccc(Cl)c(Cc3ccc(OC4CCOC4)cc3)c2)C(O)C(O)C1O` (stereo not given), the fold change in test [1] (setting [3]) was 0.997 (inactive); in test [1] (setting [4]) it was 0.234. Moreover, the cell count was found to be 8710 in test [1] (setting [5]) and 8730 in test [1] (setting [6]). Further, the figures for the z-score in test [2] (setting [7]) and in test [2] (setting [8]) were -0.39 (inactive) and -0.293, respectively.
As for `CC(C)n1c(C=CC(O)CC(O)CC(=O)O)c(-c2ccc(F)cc2)c2ccccc21` (stereo not given), the fold change in test [1] (setting [3]) was 1.12 (inactive); in test [1] (setting [4]) it was 0.928. In addition, the cell count in test [1] (setting [5]) turned out to be 1580; in test [1] (setting [6]), 1410. The z-score was 0.699 (inactive) in test [2] (setting [7]) and -1.97 in test [2] (setting [8]).
Consider `OCC(O)C(O)C(O)C(O)CO` (stereo not given), for which the fold change in test [1] (setting [3]) is 0.977 (inactive) and 0.927 (inactive); in test [1] (setting [4]), 0.781 and 0.815. For the same compound, the cell count in test [1] (setting [5]) is 7830 and 9620; in test [1] (setting [6]) it was 8020 and 10400. Also, the z-score is -0.426 (inactive) and -0.241 (inactive) in test [2] (setting [7]); -0.124 and 0.173 in test [2] (setting [8]).
`Cc1ccc(C(=O)N(CCCN)C(c2oc3cc(Cl)ccc3c(=O)c2Cc2ccccc2)C(C)C)cc1` (stereo not given): the fold change in test [1] (setting [3]) is 0.942 (inactive); in test [1] (setting [4]) it was 0.732. Also, the cell count stood at 1220 in test [1] (setting [5]) and 1290 in test [1] (setting [6]). The z-score in test [2] (setting [7]) is 2.62 (active); in test [2] (setting [8]), 0.0146.
